# JMJD2A Tudor – qHTS Assay for Inhibitors of JMJD2A-Tudor Domain. Lysine-specific demethylase 4A (Homo sapiens), O75164. AlphaScreen JMJD2A-Tudor / H3K4me3 peptide binding. Potency, µM (doses to about 114 µM), for the others: top-dose activity change, negative = inhibition, hits mostly inhibitors. 390,000 tested, 4.4% active. AID 504339, 2011; also: % is scaled to controls: 0 for no effect and ±100 for the full control effect; nearly all actives have a fitted effect of over 50% in size
# Target sequence (O75164 whole entry, looked up, the tested form may be a part): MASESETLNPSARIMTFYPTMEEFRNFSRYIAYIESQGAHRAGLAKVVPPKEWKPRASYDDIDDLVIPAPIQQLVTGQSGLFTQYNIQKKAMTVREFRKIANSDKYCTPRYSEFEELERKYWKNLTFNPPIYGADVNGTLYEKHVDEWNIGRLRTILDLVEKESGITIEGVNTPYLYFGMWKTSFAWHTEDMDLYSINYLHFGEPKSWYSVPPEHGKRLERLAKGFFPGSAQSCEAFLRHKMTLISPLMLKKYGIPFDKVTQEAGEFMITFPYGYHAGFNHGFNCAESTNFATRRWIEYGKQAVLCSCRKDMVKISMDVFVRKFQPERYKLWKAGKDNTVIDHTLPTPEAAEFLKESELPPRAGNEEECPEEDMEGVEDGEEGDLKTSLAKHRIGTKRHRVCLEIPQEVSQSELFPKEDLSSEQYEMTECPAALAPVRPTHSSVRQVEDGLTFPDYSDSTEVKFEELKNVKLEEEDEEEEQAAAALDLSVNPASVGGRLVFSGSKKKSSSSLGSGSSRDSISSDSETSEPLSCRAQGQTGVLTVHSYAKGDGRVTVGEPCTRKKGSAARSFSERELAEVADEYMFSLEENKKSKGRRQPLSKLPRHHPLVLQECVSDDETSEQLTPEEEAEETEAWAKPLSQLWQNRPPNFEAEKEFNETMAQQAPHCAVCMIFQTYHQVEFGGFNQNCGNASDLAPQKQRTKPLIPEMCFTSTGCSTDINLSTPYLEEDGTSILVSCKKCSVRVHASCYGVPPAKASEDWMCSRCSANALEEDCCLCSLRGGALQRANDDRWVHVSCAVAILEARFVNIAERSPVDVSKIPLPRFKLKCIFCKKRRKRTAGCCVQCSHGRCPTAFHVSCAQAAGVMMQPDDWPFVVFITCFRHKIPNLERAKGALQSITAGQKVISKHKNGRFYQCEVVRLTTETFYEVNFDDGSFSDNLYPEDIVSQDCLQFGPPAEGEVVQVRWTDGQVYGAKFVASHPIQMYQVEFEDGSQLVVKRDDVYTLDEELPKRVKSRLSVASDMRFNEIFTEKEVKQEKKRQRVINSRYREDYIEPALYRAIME
# BAZ2B block – qHTS Assay for Inhibitors of BAZ2B; Potency, µM (series often up to 114 µM), without a hit: at the top dose activity change, negative = inhibition, most hits filed as inhibitors; 360,000 tested, 4.4% active; AlphaScreen BAZ2B-H3K14Ac peptide displacement; Bromodomain adjacent to zinc finger domain protein 2B (Homo sapiens), Q9UIF8; also: % is scaled to controls: 0 for no effect and ±100 for the full control effect; nearly all actives have a fitted effect of over 60% in size
#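 Compounds, titrated to a top concentration of 110 uM, were incubated 30 min at room temperature with preformed BAZ2B/acetyl-K14 H3 peptide complex (50 nM each). Proximity signal was measured by AlphaScreen after 20 min with beads.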
# HP1b chromo inh – HTS for Inhibitors of HP1-beta Chromodomain Interactions with Methylated Histone Tails; Chromobox protein homolog 1 (Homo sapiens), P83916; AlphaScreen HP1-beta / biotin-H3K9me3 peptide binding; Potency, µM (doses to about 114 µM), for inactives: at the highest dose activity change, negative = inhibition, hits mostly inhibitors; 390,000 tested, 0.56% active; also: nearly all actives have a fitted effect of over 70% in size
#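 AlphaScreen: HP1-beta (50 nM) preformed 30 min with biotin-H3(1-18)K9me3 peptide (50 nM) in PBS pH 7.4, 0.01% Tween-20. Compound added for 30 min at RT, then streptavidin donor/nickel chelate acceptor beads (10 ug/mL) for 30 min.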
# G9a inh – qHTS Assay for Inhibitors of Histone Lysine Methyltransferase G9a; Histone-lysine N-methyltransferase EHMT2 (Homo sapiens), Q96KQ7; G9a H3K9 monomethylation, AlphaScreen, 2 h; Potency, µM (doses to about 102 µM), for the others: at the top dose activity, negative = inhibition, hits mostly inhibitors; 350,000 tested, 8.8% active; AID 504332, 2011; also: % is scaled to controls: 0 for no effect and ±100 for the full control effect; nearly all actives have a fitted effect of over 75% in size
#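 Chemiluminescent proximity detection of H3K9 monomethylation, read after 10 min bead incubation in the dark. Reaction: 20 nM G9a, 500 nM biotin-H3K9 peptide, 20 uM SAM cofactor, 2 h, room temperature, following 15 min enzyme-compound preincubation.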
# Sfp inh – qHTS Assay for Inhibitors of Bacillus subtilis Sfp phosphopantetheinyl transferase (PPTase); Biochemical Sfp PPTase activity, qHTS; Potency, µM, for inactives: largest response in the series, negative = inhibition, actives largely listed as inhibitors; AID 1490, 2009; 310,000 tested, 3.5% active;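 also: the enzyme is Sfp with the accession as filed and its product quenches rhodamine fluorescence; 0% = enzyme reaction without inhibitor and -100% = no enzyme wells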
#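 Reaction rates are the 30-min fluorescence difference (ex 525, em 598 nm) in wells containing 15 nM Sfp, 5 uM rhodamine-CoA and 12.5 uM BHQ-2-YbbR at pH 7.6 with 10 mM MgCl2.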
# Active calls of the source: *; ? = inconclusive; / = no result given; ! = not active in a repeat; [ ] = another dose, or the depositor's remark. Sampled rows, rich in hits. Any-hit rate of the full collection: about 12%. Calls follow the shape of the dose curve; as a rule, active = well fitted curve in the direction sought with a large enough effect; inconclusive = small, poorly fitted or top-dose-only effect, or another doubt; inactive = no such curve, though single readings can be large; an effect the other way counts as inactive or inconclusive. Potency is read from the fitted curve at half-maximal effect.
SMILES,JMJD2A Tudor,BAZ2B block,HP1b chromo inh,G9a inh,Sfp inh
O=C(Nc1ccccc1)Nc1cccc(Cl)c1,9%,-1%,34%,10%[12.7 µM],-6%
Cc1nn(C)c(C(=O)NC(=S)Nc2ccccc2Br)c1Cl,8%,-3%,15%,/,?
O=C(CCNC(=O)C1CCN(S(=O)(=O)c2ccc(F)cc2)CC1)NCc1ccc(Cl)cc1,0%,-5%,10%[57 µM],/,14%
CCOc1ccc(N2C(=O)CC(NC3CCCCNC3=O)C2=O)cc1 (configuration not stated),-15%,1%,60%,7.9µM*,3%
O=c1c2cc3c(cc2n(Cc2cccc(F)c2)c(=O)n1Cc1nc(-c2ccccc2)no1)OCO3,-1%,-5%,23%,1%[59 µM],/
CCC(CO)Oc1cc(NCc2cccc(Cl)c2)c2ncn(C(C)C)c2c1 (configuration not stated),25µM*,/,?,/,/
Cc1ccccc1NC(=O)c1ccc(CN(c2ccccc2)S(=O)(=O)c2ccccc2)cc1,-9%,1%,29%,8%[59 µM],-3%
C(=Nc1cccc2c(N=Cc3ccco3)cccc12)c1ccco1,-32%,28µM*,-5%,40µM*,-11%
CCOC(=O)N1CCN(c2cc(NCCC(=O)O)c3c4c(onc24)-c2ccccc2C3=O)CC1,56µM*,28µM*,-90%,?,-24%
CCc1ccccc1NC(=O)CCNS(=O)(=O)c1ccc2c(c1)CCN2C(=O)C1CC1,-10%,2%,23%[57 µM],5%[59 µM],/
C[C@@H](O)C1NC(=O)[C@H](CCCCN)NC(=O)c2cc([N+](=O)[O-])cc(I)c2OCC[C@@H](C(N)=O)NC1=O (some centres not stated),56µM*,?,-9%,8.9µM*,13%
CS(=O)(=O)NCc1ccc(C(=O)O)cc1,4%[11.4 µM],-6%,24%,23%,9%
O=C(c1ccco1)N1CCN(CCCCN2C(=O)c3ccccc3C2=O)CC1,-12%,17%,40%,-30%[59 µM],3%
COc1ccc(O[C@H]2C=C[C@@H](c3ccccc3)O[C@H]2CO/N=C(/C)CCC(=O)OC[C@@H]2O[C@H](c3ccccc3)C=C[C@@H]2Oc2ccc(OC)cc2)cc1,/,/,/,/,-7%
C[C@H](NC[C@H](O)CP(=O)(O)Cc1ccccc1)c1ccc(Cl)c(Cl)c1,/,/,/,-5%[59 µM],89µM*!
Cc1cc(CNC(=O)[C@H](C)[C@@H]2C[C@@]2(C)[C@@H](NC(=O)OCc2ccccc2)c2ccccc2)nn1C,-21%,-10%,25%,56µM*,-15%
COc1ccc(C(=O)NC(=S)NC2CCSC2=O)cc1 (configuration not stated),-12%,-5%,32%,10µM*,5%
CCCCn1c(N)c(N(CC)C(=O)C2CCC2)c(=O)[nH]c1=O,-7%,-5%,25%,?,/
CNC(=O)C1CCN(Cc2cc3ccccc3n2Cc2cccc(C)c2)CC1,-30%,?,-17%,-1%[59 µM],/
CCC(C)NC(=O)C1=CCN(S(=O)(=O)c2ccc(C)cc2)CC1 (configuration not stated),-12%,0%,6%,50µM*,1%
COc1ccc(N2CCN(Cc3nc(Cc4cccc(F)c4)no3)C(C)C2)cc1 (configuration not stated),50µM*,25µM*,?,/,5%
O=C1NC(c2ccccc2)Nc2c1sc(=S)n2-c1ccccc1 (configuration not stated),-11%[11.4 µM],-19%,-5%,22µM*,32µM*
COc1cc(/C=C2/S/C(=N/S(=O)(=O)c3ccccc3)NC2=O)c([N+](=O)[O-])cc1OC,-28%[57.1 µM],71µM*,-4%,-12%[12.7 µM],79µM*
COc1ccc(C(O)Cn2ccsc2=NC(C)=O)cc1 (configuration not stated),-3%,-29%,48%,50µM*,-11%
O=C1SC(SCc2ccccc2)=N/C1=C\c1ccco1,56µM*,13µM*,?,13µM*,-21%
SMILES,JMJD2A Tudor,BAZ2B block,HP1b chromo inh,G9a inh,Sfp inh
O=C(NCCNC(=O)c1cccs1)c1ccco1,-11%[57.1 µM],4%,41%,?,-3%
CCOC(=O)c1cnc2ccc(C(=O)OC)cc2c1Nc1cccc(C(=O)O)c1,11%,-12%,42%,4%,13%
CC(=O)N1CCC2(CC1)CCN(c1ccccc1)CC2,/,/,/,-3%[12.7 µM],24%
O=C(Cn1c(NCCCCl)nc2ccccc21)c1ccccc1,-25%,?,11%,-23%[0.501 µM],/
O=C(Nc1nc(-c2ccccn2)cs1)c1ccc(-c2ccccc2F)o1,?,79µM*,39%,43%[12.7 µM],/
COc1cccc(C(=O)NCC(c2ccc3c(c2)OCO3)N2CCN(c3ccc(F)cc3)CC2)c1 (configuration not stated),?,0%,-9%,45µM*,/
COc1ccc(NC2c3ccccc3C(=O)N2Cc2ccccc2Cl)cc1OC (configuration not stated),-18%[11.4 µM],?,?,50µM*,-7%
Cc1ccc(NC(=O)CSc2nnc(C)s2)c(C)c1,-7%,-1%,22%,-24%[59 µM],/
Cc1ccc2c(c1)c1c3n2CCN(CC(N)=O)C3CCC1 (configuration not stated),-6%,24%,21%,/,19%
O=C(COC(=O)CNC(=O)c1ccccc1)NCCc1ccccc1,-7%,1%,23%,8%,11%
Oc1sc(C=Nc2ccc(F)cc2)c2ccccc12,8%[57.1 µM],-8%,5%,?,14µM*
COc1ccc(NC(=O)CCCN2C(=O)CN(C)C2=O)c(OC)c1,50µM*,50µM*,-12%,-6%[12.7 µM],/
CC1=CC(=O)C(C(C)=Nc2cccc(Cl)c2)C(=O)O1 (configuration not stated),0%,/,22%[57 µM],/,/
CCCNC(=O)OC[C@@H]1O[C@H](CCO/N=C(\C)CCN2CCc3nc(-c4ccccc4)c(-c4ccccc4)cc3C2)C=C[C@@H]1Oc1ccc(OC)cc1,/,/,/,/,1%
O=C(CSc1nc2ncc(Br)cc2[nH]1)c1cccc([N+](=O)[O-])c1,-34%,-12%,20%,45µM*,7%
COC(=O)Nc1ccc2c(c1)OCO2,-29%,-31%,4%,?,3%
NS(=O)(=O)c1ccc(CNC(=O)c2ccc(NS(=O)(=O)c3cccs3)cc2)cc1,-5%,/,36%,/,/

# Source: PubChem BioAssay (National Center for Advancing Translational Sciences (NCATS))
